Assay results reported in PubChem BioAssay AID624300 (Southern Research Specialized Biocontainment Screening …, 2012).
The campaign covered roughly 2,400 compounds. About 360 (15%) were called active. A selection follows. Measured potencies and affinities stand elsewhere. Values without a mark were called inactive.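 The calls were made as follows: active = viability falls under 70% at one or more tested concentrations, taken as toxicity; inactive = viability stays over 70% at every dose.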

Experiment: viability loss in HeLa cells – cytotoxicity control for MgcRacGAP inhibitor project, dose response (AID 624300);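 also: 100% = median of untreated control wells on the same plate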
Conditions: CellTiter-Glo luminescence, 24 h; series mostly up to 100 µM; viability: at the top concentration

| SMILES | viability |
| --- | --- |
| Nc1ccc2c(c1)OCCOCCOCCOCCOCCO2 | 97.6% |
| Oc1ccccc1CNc1ccc2c(c1)OCCO2 | 99.8% |
| Nc1ccc2nc(CCCCc3nc4ccccc4[nH]3)[nH]c2c1 | 96.5% |
| CCOC(=O)c1cc(NCc2cccs2)ccc1N1CCOCC1 | 95.5% |
| CN1CCN(/N=C/c2nc(-c3ccccc3)n3ccccc23)CC1 | 103% |
| CN(C)c1ccc(Nc2ccc([N+](=O)[O-])cn2)cc1 | 109% |
| c1cc(CNc2ccc3c(c2)OCCO3)ccn1 | 105% |
| Cc1ccc(CN2CCN(Cc3ccco3)CC2)cc1 | 92.4% |
| CN1CCCN(Cc2ccccc2C(F)(F)F)CC1 | 96.8% |
| Cc1ccc(NC(=O)CN(C)C2CCCCC2)cc1Cl | 122% |
| CN1C(=O)NC(c2ccc(O)cc2)C2=C1CN(c1ccc(O)cc1)C2=O (stereo not drawn) | 111% |
| COc1ccc(/C=N/NC(=O)c2cccc(S(=O)(=O)N3CCCC3)c2)cc1O | 98.2% |
| CN(C)c1cc(NC(=O)CN2CCCC2)c2ccccc2n1 | 91.6% |
| CCOc1ccc(CNC2CCCc3ccccc32)cc1 (stereo not drawn) | 87% |
| Nc1ccn([C@@H]2O[C@H](CNCC3=CCOc4ccc(O)cc43)[C@@H](O)[C@H]2O)c(=O)n1 | 103% |
| O=C(c1ccccc1)c1ccc(C(=O)N2CCN(c3ccc(O)cc3)CC2)cc1 | 91.1% |
| O=C(c1cc(C2CC2)nn1-c1ccccc1)N1CCN(c2ccc(O)cc2)CC1 | 106% |
| O=C(CN1CCCCCC1)Nc1nc2ccccc2s1 | 92.9% |
| Cc1ccc(NC(=O)CN2CCC(Cc3ccccc3)CC2)cc1S(=O)(=O)N(C)C | 82.5% |
| Cn1c(N2CCOCC2)c(/C=N/O)c2ccccc21 | 95.4% |
| CN(C)/N=C/c1ccc(N2CCOCC2)cc1 | 99.3% |
| COc1ccc(NC(=S)NNS(=O)(=O)c2ccc3ccccc3c2)c(OC)c1 | 103% |
| O=C(NC(=S)N1CCN(c2ccc(O)cc2)CC1)c1ccco1 | 98.4% |
| COc1cccc(N2CC(C(=O)Oc3ccc4ccccc4c3)CC2=O)c1 (stereo not drawn) | 102% |

| SMILES | viability |
| --- | --- |
| COc1ccc(Cn2nnnc2C(c2cccnc2)N2CCN(c3ccc(O)cc3)CC2)cc1 (stereo not drawn) | 94.8% |
| CC1(C)CC(=O)C(C=Nc2ccc(O)cc2)=C(O)C1 | 102% |
| CC1(C)CC(=O)C=C(Nc2ccc(O)cc2)C1 | 100% |
| Cc1ccc(/C=N/Nc2ccc(Cl)c(C(=O)O)c2)s1 | 97.3% |
| CCN(CC(=O)Nc1ccc(S(=O)(=O)N2CCCC2)cc1)CC(=O)Nc1cccc(OC)c1 | 98.4% |
| Nc1cc(SCc2ccc([N+](=O)[O-])cc2)ncn1 | 98.7% |
| O=[N+]([O-])c1ccc(Oc2cccc3cccnc23)c([N+](=O)[O-])c1 | 100% |
| Cc1ccc(S(=O)(=O)Oc2ccc(/C=C3/C(=N)N4C(=NC3=O)SN=C4S(C)(=O)=O)cc2)cc1 | 106% |
| COc1cc2nc(=S)n(CCCN3CCOCC3)c(N)c2cc1OC | 98.3% |
| COc1cccc(CNc2ccc3c(c2)ncn3C)c1OC | 96.4% |
| CC(Oc1ccc(Cl)cc1Cl)C(=O)Nc1ccc(O)cc1 (stereo not drawn) | 113% |
| Oc1ccc(NCc2ccccc2OCc2ccccc2F)cc1 | 108% |
| COc1cccc(CNc2ccc(N3CCCCC3)cc2)c1OC | 91.9% |
| O=C(c1c(Cl)cccc1Cl)N1CCN(c2cccc3[nH]ccc23)CC1 | 85.3% |
| COc1ccc(N2CCC(CNC(=S)Nc3cccc(C)c3)C2)cc1 (stereo not drawn) | 81.7% |
| Cc1nc2ccccc2n2c(O)c(CC(=O)O)cc12 | 101% |
| Clc1cc(Cl)c(OCCCCn2cncn2)c(Cl)c1 | 93.2% |
| COc1cc(/C=N\N=C2/SC(CC(=O)O)C(=O)N2c2ccc(O)cc2)ccc1O (stereo not drawn) | 108% |
| CCN(CC)S(=O)(=O)c1ccc(C)c(NC(=O)CN2CCN(Cc3ccccc3)CC2)c1 | 95.8% |
| CCN(CC)c1ccc(S(=O)(=O)N2CCOCC2)cc1NC(=O)COC(=O)/C=C/c1ccc(O)c(OC)c1 | 91% |
| CCn1cnc2cc(NCc3ccc(OC)cc3)ccc21 | 98.5% |
| COc1ccc2c(c1)-c1nc(/N=C/c3ccccc3O)sc1CC2 | 111% |
| Cn1cccc1/C=N/N1CCN(c2ccccc2)CC1 | 104% |
| COc1cc(/C=N/NC(=O)c2nc(C)cc(C)n2)ccc1O | 105% |

| SMILES | viability |
| --- | --- |
| Cc1cc(=O)[nH]c(N/N=C/c2ccc(O)c(O)c2)n1 | 101% |
| Cc1cc(C)n(CCC(=O)N/N=C/c2ccc(O)cc2)n1 | 96.2% |
| COc1cc(/C=N/Nc2cccc3cccnc23)cc(OC)c1O | 95.5% |
| COc1cc(/C=C/C(=O)OCC(=O)N2CCCc3ccccc32)ccc1O | 97.4% |
| COc1cc(/C=C/C(=O)OCC(=O)NC(=O)NC(C)(C)C)ccc1O | 88.8% |
| COc1cc(/C=C/C(=O)OCC(=O)NC2CCS(=O)(=O)C2)ccc1O (stereo not drawn) | 109% |
| COc1ccc(N2CCN(C(c3cccs3)C(C)NC(=O)c3ccco3)CC2)cc1 (stereo not drawn) | 94.4% |
| O=C1NN(c2ccccc2)C(=O)C1=Cc1ccccc1O | 104% |
| O=C1NN(c2ccc(Br)cc2)C(=O)/C1=C\c1ccc(O)cc1O | 87.2% |
| C(=N\N1CCOCC1)/c1nc(-c2ccccc2)n2ccccc12 | 101% |
| COc1cc(OC)cc(C(=O)N2CCN(Cc3ccccc3Br)CC2)c1 | 86.6% |
| COc1cc(/C=N/NC(=O)CCN2CCCCC2)ccc1O | 101% |
| COc1ccc2c(c1)-c1nc(/N=C/c3cccc(OC)c3O)sc1CC2 | 112% |
| COc1ccc2nc(C)cc(SCC(=O)N/N=C/c3ccc(O)c(O)c3)c2c1 | 97.9% |
| COc1cc(/C=N/Nc2ccccn2)cc(OC)c1O | 91.8% |
| COc1ccc2c(/C=N/Nc3ccc(C(=O)O)cc3)c[nH]c2c1 | 102% |
| CN1CCCCCC1=Nc1ccccc1C#N | 92.2% |
| CCn1c(C)nc2cc(C(=O)N/N=C/c3cccc(O)c3O)ccc21 | 108% |
| O=c1/c(=C/c2ccc(O)cc2)sc2n1CCCN=2 | 102% |
| Cc1c(N=Nc2ccc(O)cc2)c(=O)n(-c2ccccc2)n1C | 103% |
| NC(=S)NNc1ccnc2cc(Cl)ccc12 | 88% |
| Oc1ccc(Nc2ccnc3cc(Cl)ccc23)cc1 | 95.1% |
| Cc1ccc(NCc2ccco2)cc1C | 105% |
| COc1cc(/C=N/NC(=O)CCC(=O)Nc2ccc(F)cc2)ccc1O | 103% |

| SMILES | viability |
| --- | --- |
| CN(C)c1ccc(N/C=C/C(=O)C(C)(C)C)cc1 | 96.1% |
| COc1cc(/C=N/N=C(\N)c2nonc2N)ccc1O | 91.8% |
| CNc1nnc(-c2ccc(N(C)C)cc2)s1 | 106% |
| CCN(CC)c1ccc(N=Cc2c(C)[nH]c3ccccc23)cc1 | 87.1% |
| COCCNCC(=O)Nc1ccc(C)c(S(=O)(=O)N2CCCCC2)c1 | 101% |
| CCN(CC)c1ccc(/C=N\NC(N)=O)cc1 | 90.5% |
| COc1cc(/C=N/NC(=O)c2ccoc2C)ccc1O | 84.7% |
| COc1cc(OC)c(Cl)cc1N | 103% |
| CCc1cc(/C(Cc2ccccn2)=N\O)c(O)cc1O | 89.5% |
| CCc1cc(/C(Cc2csc(C)n2)=N/O)c(O)cc1O | 95.9% |
| COc1ccc(C)cc1NCc1cccc(OC)c1OC | 99.1% |
| Cn1cccc1/C=N/N1CCN(c2ccccn2)CC1 | 99.6% |
| Cc1ccc(C(C)C)c(OCCCCN2CCNCC2)c1 | 89.7% |
| Cc1ccc(C(C)(C)C)cc1S(=O)(=O)N1CCC(C(=O)N2CCN(c3ccc(O)cc3)CC2)CC1 | 82.4% |
| N#C/C(=C/c1ccc(N2CCCCCC2)o1)c1ccc(Cl)cc1 | 81.8% |
| Cc1ccc(/C(C#N)=C\c2ccc(N3CCOCC3)o2)cc1 | 95.3% |
| Nc1sc(-c2ccccc2)c(Cc2ccccc2)c1C(=O)O | 87.5% |
| COc1ccc2c(c1)c(C(=O)N/N=C/c1ccc(O)c(O)c1)c(C)n2C | 94.3% |
| COc1cccc(OCC(O)CN2CCN(C)CC2)c1 (stereo not drawn) | 102% |
| CCN1CCN(CC(O)COC(c2ccccc2)c2ccccc2C)CC1 (stereo not drawn) | 104% |
| O=[N+]([O-])c1cccc(CN2CCN(Cc3ccco3)CC2)c1 | 101% |
| O=[N+]([O-])c1ccc(Sc2cccc3cccnc23)c([N+](=O)[O-])c1 | 101% |
| CCc1cc(-c2[nH]ncc2-c2nc3ccccc3n2C)c(O)cc1O | 91% |
| CCOc1cc(/C=N/Nc2nc(=O)[nH]nc2C)ccc1O | 91.2% |

| SMILES | viability |
| --- | --- |
| COc1cc(/C=N/Nc2ccc(C(F)(F)F)cn2)ccc1O | 89.1% |
| COc1ccc(CN2CCN(C(=O)CC(C)C)CC2)cc1OC | 102% |
| Cc1nnc2ccc(Oc3ccc(-c4ccccc4)cc3)nn12 | 95.5% |
| Nc1cc2c(cc1N)-c1ccccc1C2 | 94.9% |
| CCOC(=O)Nc1ccc2c(c1)Nc1ccccc1S2 | 96.4% |
| CC(=O)c1ccc2c(c1)Nc1ccccc1S2 | 94.2% |
| O=C(Sc1n[nH]c(=O)[nH]c1=O)c1ccccc1 | 101% |
| CCN(CC)c1ccc(/C=N/N2CCN(Cc3ccccc3)CC2)cc1 | 90.3% |
| O=C(Nc1ccc(N2CCCCCC2)cc1)c1ccc[nH]1 | 89.3% |
| CC(C)(C)N1C(=O)c2ccc(C(=O)Nc3ccc(O)cc3)cc2C1=O | 99.5% |
| Oc1ccc(/C=C/c2ccc3ccccc3n2)cc1 | 87.7% |
| O=C(O)c1ccc2nc(-c3ccco3)c(-c3ccco3)nc2c1 | 95% |
| COc1cc(/C=C2/SC(=S)N(c3c(C)n(C)n(-c4ccccc4)c3=O)C2=O)ccc1O | 90.8% |
| COc1cc(C=C2NC(=O)NC2=O)ccc1O | 108% |
| CCOC(=O)C1CCCN(C2=NC(=O)/C(=C/c3ccc(O)c(OC)c3)S2)C1 (stereo not drawn) | 91.8% |
| CCOc1cc(/C=C2\SC(N)=NC2=O)ccc1O | 95.2% |
| COc1cc(/C=C2\SC(=Nc3c(C)n(C)n(-c4ccccc4)c3=O)NC2=O)ccc1O | 97.3% |
| COc1cc(/C=C2\SC(=S)N(NC(=O)c3ccncc3)C2=O)ccc1O | 90.9% |
| COc1cc(/C=C2\SC(N3CCC(C)CC3)=NC2=O)ccc1O | 106% |
| O=C1/C(=C\c2ccc(O)c(O)c2)N=C2CCCCCN12 | 98.1% |
| COc1cc(/C=N/NC(=O)c2cccc(N3CCCC3=O)c2)ccc1O | 97.9% |
| COc1ccc2cc(C(=O)Nc3ccc(O)cc3)sc(=O)c2c1OC | 99.2% |
